Test results taken from PubChem BioAssay (EPA / NIEHS).
Results filed as inconclusive are left out. Active and inactive are the calls of the source. The calls were made as follows, unless noted: active = hit-call score of the fitted dose curve at least 0.9, where 1 is the maximum; inactive = score below 0.9.

Assays:
[1] = ATG_CRE_CIS: Attagene CIS-FACTORIAL HepG2 Assay for human cAMP Responsive Element (CRE) binding protein 3 (AID 2282926); conditions: HepG2 CRE cis-reporter, Attagene multiplexed mRNA; actives raise or lower the signal
Summary of the method: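 Human liver HepG2, transient MRTU transfection, 24 h compound exposure. Total RNA → oligo(dT) RT → PCR → 6-FAM primer extension → HpaI cut → CE. Activity called both directions vs DMSO.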

[2] = ATG_DR4_LXR_CIS: Attagene CIS-FACTORIAL HepG2 Assay for human Liver X Receptor (LXR), DR4 submotif (AID 2282929); conditions: HepG2 Attagene DR4 cis-reporter, mRNA transcription; actives raise or lower the signal
Summary of the method: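 Measures endogenous transcription factor activity via a DR4-driven reporter transcript in human HepG2 cells. Compounds incubated 24 h; mRNA quantified by RT-PCR and capillary electrophoresis, analysed as gain or loss of signal versus DMSO.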

[3] = ATG_Ets_CIS: Attagene CIS-FACTORIAL HepG2 Assay for human Erythroblast Transformation Specific (ETS) (AID 2282941); conditions: HepG2 ETS cis-reporter transcription, actives raise or lower the signal
Summary of the method: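 Human HepG2 hepatoma cells were transiently transfected with promoter-driven reporter constructs and treated for 24 hours. Reporter transcripts were quantified by RT-PCR with fluorescent primer extension; bidirectional curve fitting used DMSO as reference.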

[4] = target: Hypoxia-inducible factor 1-alpha (Homo sapiens) (UniProt Q16665); assay: ATG_HIF1a_CIS: Attagene CIS-FACTORIAL HepG2 Assay for human Hypoxia Inducible Factor 1 (HIF1A) (AID 2282951); conditions: HepG2 Attagene cis-factorial HIF1a reporter transcription; actives raise or lower the signal
Summary of the method: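 In this multiplexed cell assay, HepG2 cells bearing transfected cis reporters are dosed for 24 h and reporter mRNA is read by RT-PCR plus capillary electrophoresis; signal increases and decreases are both scored against DMSO.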

[5] = target: Heat shock factor protein 1 (Homo sapiens) (UniProt Q00613); assay: ATG_HSE_CIS: Attagene CIS-FACTORIAL HepG2 Assay for human Heat Shock Transcription Factor 1 (HSE) (AID 2282953); conditions: HepG2 HSE cis-reporter, Attagene RNA transcription; actives raise or lower the signal
Summary of the method: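 Endogenous transcription factor activity captured via cis-promoter reporter units transfected into HepG2; treatment lasted 24 h. Fluorescence intensity of reporter fragments analysed with bidirectional curve fitting, DMSO baseline.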

[6] = target: Signal transducer and activator of transcription 3 (Homo sapiens) (UniProt P40763); assay: ATG_STAT3_CIS: Attagene CIS-FACTORIAL HepG2 Assay for human Signal Transducer and Activator of Transcription 3 (STAT3) (AID 2282963); conditions: HepG2, Attagene cis-factorial STAT3 reporter transcription; actives raise or lower the signal
Summary of the method: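 HepG2 cells transiently transfected with cis-element-driven multiple reporter transcription units; after 24 h chemical exposure, reporter mRNA measured by RT-PCR, 6-FAM primer-extension labelling, HpaI digestion and capillary electrophoresis. Bidirectional fitting versus DMSO baseline.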

[7] = ATG_TA_CIS: Attagene CIS-FACTORIAL HepG2 Assay for human TA Basal Promoter (AID 2282964); conditions: HepG2 Attagene CIS-factorial TA basal promoter reporter; actives raise or lower the signal
Summary of the method: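 Fluorescence from labelled RT-PCR reporter fragments, separated by capillary electrophoresis, gives the signal. Cells: HepG2 transiently carrying multiple reporter units, 24 h chemical dosing. Gain or loss relative to DMSO.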

[8] = ATG_TCF_b_cat_CIS: Attagene CIS-FACTORIAL HepG2 Assay for human T-Cell-Factor with beta-catenin (TCF/b-cat) (AID 2282965); conditions: HepG2 TCF/beta-catenin cis-reporter transcription, actives raise or lower the signal
Summary of the method: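 Using capillary electrophoresis as the read-out, labelled reporter cDNA fragments from transiently transfected HepG2 were sized and quantified. Exposure lasted 24 hours; activity in either direction was referenced to DMSO.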

[9] = ATG_TAL_CIS: Attagene CIS-FACTORIAL HepG2 Assay for human TAL Basal Promoter (AID 2282966); conditions: HepG2 Attagene cis-factorial TAL promoter reporter; actives raise or lower the signal;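 also: background control endpoint measuring basal TAL promoter reporter mRNA not a specific factor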
Summary of the method: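 Fluorescence of labelled reporter cDNA fragments, resolved by capillary electrophoresis, gave the readout. Human HepG2 liver cells carried transiently transfected cis-element reporter units and were treated for 24 hours; activity was fitted bidirectionally against DMSO.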

[10] = target: X-box-binding protein 1 (Homo sapiens) (UniProt P17861); assay: ATG_Xbp1_CIS: Attagene CIS-FACTORIAL HepG2 Assay for human X-box Binding Protein 1 (XBP1) (AID 2282972); conditions: HepG2 XBP1 cis-element reporter, Attagene multiplex; actives raise or lower the signal
Summary of the method: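 Fluorescence-labelled cDNA fragments from reporter transcripts, separated by capillary electrophoresis, give the signal. Source: HepG2 cells transfected with promoter-driven reporter units, harvested 24 h post-dose. DMSO served as reference for bidirectional curve fitting.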

[11] = target: Transcriptional activator Myb (Homo sapiens) (UniProt P10242); assay: ATG_Myb_CIS: Attagene CIS-FACTORIAL HepG2 Assay for human Myeloblastosis (Myb) Proto-Oncogene Transcription Factor (AID 2282986); conditions: HepG2 Attagene CIS-FACTORIAL Myb reporter transcription; actives raise or lower the signal
Summary of the method: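 Fluorescence signals from capillary electrophoresis of RT-PCR-amplified reporter cDNA give the read-out. Cells: HepG2 transfected with multiple cis-regulated reporter units. Exposure lasts 24 hours; DMSO defines baseline for gain or loss of signal.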

[12] = ATG_NFI_CIS: Attagene CIS-FACTORIAL HepG2 Assay for human Nuclear Factor I (NFI) (AID 2282989); conditions: HepG2 cis-regulatory reporter, NFI response element transcription; actives raise or lower the signal
Summary of the method: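 Cells: human liver HepG2, transiently transfected with promoter-regulated reporter transcription units. Exposure 24 h. Detection: fluorescent RT-PCR products separated by capillary electrophoresis, normalised to DMSO negative control.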

[13] = target: Myc proto-oncogene protein (Homo sapiens) (UniProt P01106); assay: ATG_Myc_CIS: Attagene CIS-FACTORIAL HepG2 Assay for human Myelocytomatosis (Myc) Proto-Oncogene Transcription Factor (AID 2282990); conditions: HepG2, Attagene cis-reporter transcription factor activity; actives raise or lower the signal
Summary of the method: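 Multiplexed cis-reporter transcription in HepG2 cells after 24 h chemical treatment. Reporter mRNA measured by RT-PCR and capillary electrophoresis fluorescence; activity fitted bidirectionally against DMSO control.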

[14] = ATG_NRF2_ARE_CIS: Attagene CIS-FACTORIAL HepG2 Assay for human Nuclear Factor Erythroid 2 Related Factor 2 (NFR2) response to Antioxidant Response Elements (ARE) (AID 2282992); conditions: HepG2 Attagene ARE/NRF2 reporter, transcription factor activity; actives raise or lower the signal
Summary of the method: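 Multiplexed reporter mRNA profiling in HepG2 after a 24 h chemical exposure. Curves fitted in both directions relative to DMSO negative control.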

[15] = ATG_Oct_MLP_CIS: Attagene CIS-FACTORIAL HepG2 Assay for human Octamer-Binding Transcription Factor (Oct) (AID 2282993); conditions: HepG2 Attagene cis-factorial Oct reporter, mRNA; actives raise or lower the signal
Summary of the method: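 HepG2, transient MRTU transfection, cis promoter elements; 24 h dosing; RT-PCR/CE fluorescence read-out of reporter mRNA; fit both directions vs DMSO.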

[16] = target: Nuclear receptor subfamily 1 group I member 2 (Homo sapiens) (UniProt O75469); assay: ATG_PXR_TRANS: Attagene TRANS-FACTORIAL HepG2 Assay for human Pregnane X Receptor (PXR) (AID 2283008; active = hit-call score of the fitted dose curve at least 0.9, where 1 is the maximum)
Summary of the method: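 Measures mRNA induction of a GAL4-UAS-driven reporter in human HepG2 cells transiently expressing PXR fused to Gal4, following 24 h treatment. DMSO served as negative control and baseline.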

[17] = ATG_AP_1_CIS: Attagene CIS-FACTORIAL HepG2 Assay for human Activator Protein 1 (AP-1) (AID 2282931); conditions: HepG2 Attagene cis-factorial AP-1 reporter mRNA; actives raise or lower the signal
Summary of the method: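 Bidirectional concentration-response fitting against DMSO controls. Underlying signal: reporter mRNA from cis-promoter constructs in transiently transfected HepG2, measured after 24 h by RT-PCR and capillary electrophoresis.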

[18] = target: Paired box protein Pax-6 (Homo sapiens) (UniProt P26367); assay: ATG_Pax6_CIS: Attagene CIS-FACTORIAL HepG2 Assay for human Paired Box 6 (PAX6) (AID 2282956); conditions: HepG2 CIS-FACTORIAL PAX6 reporter transcription, RNA readout; actives raise or lower the signal
Summary of the method: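 Multiplexed cis-reporter HepG2 system; 24 h treatment; reporter mRNA read by RT-PCR/CE fluorescence; bidirectional fit vs DMSO.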

[19] = ATG_XTT_Cytotoxicity: Cytotoxicity Assessment in the Attagene TRANS-FACTORIAL HepG2 Assay (AID 2283584; active = hit-call score of the fitted dose curve at least 0.9, where 1 is the maximum;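 as to AC50: cells exposed to compound for 24 h before reading; active means loss of viability signal versus DMSO baseline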)
Summary of the method: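 Cells: human HepG2, transiently transfected with MRTU reporter constructs. Exposure 24 h. Readout: XTT, cell number. Baseline/neg ctrl DMSO; loss-of-signal scored.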

[20] = target: Cellular tumor antigen p53 (Homo sapiens) (UniProt P04637); assay: ATG_p53_CIS: Attagene CIS-FACTORIAL HepG2 Assay for human p53 Transcription Factor (AID 2282994); conditions: HepG2 p53 cis-element reporter, Attagene mRNA; actives raise or lower the signal
Summary of the method: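 Multiplexed reporter mRNA assay in human HepG2 liver cells; cis-regulated units report endogenous factor activity. Values come from bidirectional curve fitting against DMSO negative control after 24 h treatment.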

Measured: AC50

Sequence of Nuclear receptor subfamily 1 group I member 2 (Homo sapiens) (O75469 whole entry, looked up, the tested form may be a part): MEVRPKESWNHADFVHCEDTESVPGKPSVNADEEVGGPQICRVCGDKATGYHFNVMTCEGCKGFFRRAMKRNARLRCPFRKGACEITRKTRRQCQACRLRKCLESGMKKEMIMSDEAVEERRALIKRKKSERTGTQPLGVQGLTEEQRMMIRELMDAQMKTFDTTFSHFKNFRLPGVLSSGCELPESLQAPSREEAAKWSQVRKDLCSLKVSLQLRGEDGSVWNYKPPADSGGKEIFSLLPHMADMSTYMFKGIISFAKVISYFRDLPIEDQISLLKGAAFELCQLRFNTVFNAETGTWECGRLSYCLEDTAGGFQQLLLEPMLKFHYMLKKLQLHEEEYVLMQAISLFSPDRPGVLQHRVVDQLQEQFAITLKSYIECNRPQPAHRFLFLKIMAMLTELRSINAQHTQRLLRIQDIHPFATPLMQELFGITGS
Sequence of Myc proto-oncogene protein (Homo sapiens) (P01106 whole entry, looked up): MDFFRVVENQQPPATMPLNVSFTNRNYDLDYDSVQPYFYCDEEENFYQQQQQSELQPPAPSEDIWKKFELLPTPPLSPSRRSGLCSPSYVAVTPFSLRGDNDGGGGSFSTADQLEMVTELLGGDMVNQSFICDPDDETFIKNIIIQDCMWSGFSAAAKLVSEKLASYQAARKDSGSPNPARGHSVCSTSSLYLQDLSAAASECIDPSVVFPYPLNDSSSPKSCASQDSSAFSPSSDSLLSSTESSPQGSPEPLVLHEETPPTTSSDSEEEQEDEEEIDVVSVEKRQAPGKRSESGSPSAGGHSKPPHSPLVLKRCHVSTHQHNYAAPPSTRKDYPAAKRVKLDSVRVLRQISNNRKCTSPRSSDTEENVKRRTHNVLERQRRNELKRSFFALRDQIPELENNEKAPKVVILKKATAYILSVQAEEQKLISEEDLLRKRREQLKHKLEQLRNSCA
Sequence of X-box-binding protein 1 (Homo sapiens) (P17861 whole entry, looked up, the tested form may be a part): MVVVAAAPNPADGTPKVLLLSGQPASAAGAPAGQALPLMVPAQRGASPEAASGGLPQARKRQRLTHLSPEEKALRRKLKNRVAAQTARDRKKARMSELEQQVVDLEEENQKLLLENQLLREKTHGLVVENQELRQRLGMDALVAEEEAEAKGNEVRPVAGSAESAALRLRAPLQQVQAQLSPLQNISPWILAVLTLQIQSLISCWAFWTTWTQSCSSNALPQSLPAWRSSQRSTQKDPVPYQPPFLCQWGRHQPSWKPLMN
Sequence of Transcriptional activator Myb (Homo sapiens) (P10242 whole entry, looked up): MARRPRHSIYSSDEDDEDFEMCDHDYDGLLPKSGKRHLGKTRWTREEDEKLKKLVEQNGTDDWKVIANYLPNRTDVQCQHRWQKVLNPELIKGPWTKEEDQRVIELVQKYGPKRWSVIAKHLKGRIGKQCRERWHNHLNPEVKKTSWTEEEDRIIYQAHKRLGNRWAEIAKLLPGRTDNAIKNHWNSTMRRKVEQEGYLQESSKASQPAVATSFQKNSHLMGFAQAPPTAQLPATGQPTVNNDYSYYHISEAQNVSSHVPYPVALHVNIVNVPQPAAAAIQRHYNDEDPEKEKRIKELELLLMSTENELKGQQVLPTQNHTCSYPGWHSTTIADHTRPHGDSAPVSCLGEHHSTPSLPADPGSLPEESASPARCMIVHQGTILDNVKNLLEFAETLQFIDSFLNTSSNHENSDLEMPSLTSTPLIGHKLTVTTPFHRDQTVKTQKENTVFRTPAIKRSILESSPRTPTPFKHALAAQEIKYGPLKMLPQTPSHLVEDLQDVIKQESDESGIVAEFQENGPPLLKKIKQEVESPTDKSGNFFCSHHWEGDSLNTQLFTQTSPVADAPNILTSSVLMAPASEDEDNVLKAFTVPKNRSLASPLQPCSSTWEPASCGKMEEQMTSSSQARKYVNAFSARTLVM
Sequence of Heat shock factor protein 1 (Homo sapiens) (Q00613 whole entry, looked up, the tested form may be a part): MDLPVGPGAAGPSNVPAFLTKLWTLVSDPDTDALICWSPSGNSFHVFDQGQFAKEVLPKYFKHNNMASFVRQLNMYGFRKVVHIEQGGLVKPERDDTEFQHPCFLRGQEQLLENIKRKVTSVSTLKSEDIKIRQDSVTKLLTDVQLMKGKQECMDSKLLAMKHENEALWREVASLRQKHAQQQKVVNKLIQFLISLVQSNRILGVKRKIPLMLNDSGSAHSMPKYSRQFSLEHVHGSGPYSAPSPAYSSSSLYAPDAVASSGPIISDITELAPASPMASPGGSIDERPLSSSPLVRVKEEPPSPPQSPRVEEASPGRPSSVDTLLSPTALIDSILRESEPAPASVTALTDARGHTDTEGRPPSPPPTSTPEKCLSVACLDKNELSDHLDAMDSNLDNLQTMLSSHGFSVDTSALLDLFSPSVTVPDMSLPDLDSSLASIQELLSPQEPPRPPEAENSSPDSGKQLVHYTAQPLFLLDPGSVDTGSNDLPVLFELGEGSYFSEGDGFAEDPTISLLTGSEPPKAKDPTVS
Sequence of Hypoxia-inducible factor 1-alpha (Homo sapiens) (Q16665 whole entry, looked up): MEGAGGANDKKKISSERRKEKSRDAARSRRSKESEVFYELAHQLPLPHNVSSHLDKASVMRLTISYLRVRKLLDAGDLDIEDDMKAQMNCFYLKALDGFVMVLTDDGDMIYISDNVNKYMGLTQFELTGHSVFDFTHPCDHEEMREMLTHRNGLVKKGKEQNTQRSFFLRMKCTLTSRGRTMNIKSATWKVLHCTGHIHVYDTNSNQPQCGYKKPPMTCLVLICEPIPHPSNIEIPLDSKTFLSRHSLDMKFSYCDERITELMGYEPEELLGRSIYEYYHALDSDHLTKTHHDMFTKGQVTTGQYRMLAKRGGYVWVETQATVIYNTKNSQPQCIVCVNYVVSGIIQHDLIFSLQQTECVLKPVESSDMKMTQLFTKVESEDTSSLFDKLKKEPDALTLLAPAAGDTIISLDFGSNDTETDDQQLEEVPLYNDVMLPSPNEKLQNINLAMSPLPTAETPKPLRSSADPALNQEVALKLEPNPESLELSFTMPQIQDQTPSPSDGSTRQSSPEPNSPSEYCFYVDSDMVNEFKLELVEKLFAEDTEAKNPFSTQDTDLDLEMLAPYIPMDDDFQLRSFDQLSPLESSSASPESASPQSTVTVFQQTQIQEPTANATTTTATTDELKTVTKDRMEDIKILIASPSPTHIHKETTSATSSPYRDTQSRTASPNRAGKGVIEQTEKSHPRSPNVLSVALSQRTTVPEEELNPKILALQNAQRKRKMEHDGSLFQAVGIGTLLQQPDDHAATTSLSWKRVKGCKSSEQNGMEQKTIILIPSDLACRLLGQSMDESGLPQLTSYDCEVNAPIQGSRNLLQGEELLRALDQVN
Sequence of Signal transducer and activator of transcription 3 (Homo sapiens) (P40763 whole entry, looked up): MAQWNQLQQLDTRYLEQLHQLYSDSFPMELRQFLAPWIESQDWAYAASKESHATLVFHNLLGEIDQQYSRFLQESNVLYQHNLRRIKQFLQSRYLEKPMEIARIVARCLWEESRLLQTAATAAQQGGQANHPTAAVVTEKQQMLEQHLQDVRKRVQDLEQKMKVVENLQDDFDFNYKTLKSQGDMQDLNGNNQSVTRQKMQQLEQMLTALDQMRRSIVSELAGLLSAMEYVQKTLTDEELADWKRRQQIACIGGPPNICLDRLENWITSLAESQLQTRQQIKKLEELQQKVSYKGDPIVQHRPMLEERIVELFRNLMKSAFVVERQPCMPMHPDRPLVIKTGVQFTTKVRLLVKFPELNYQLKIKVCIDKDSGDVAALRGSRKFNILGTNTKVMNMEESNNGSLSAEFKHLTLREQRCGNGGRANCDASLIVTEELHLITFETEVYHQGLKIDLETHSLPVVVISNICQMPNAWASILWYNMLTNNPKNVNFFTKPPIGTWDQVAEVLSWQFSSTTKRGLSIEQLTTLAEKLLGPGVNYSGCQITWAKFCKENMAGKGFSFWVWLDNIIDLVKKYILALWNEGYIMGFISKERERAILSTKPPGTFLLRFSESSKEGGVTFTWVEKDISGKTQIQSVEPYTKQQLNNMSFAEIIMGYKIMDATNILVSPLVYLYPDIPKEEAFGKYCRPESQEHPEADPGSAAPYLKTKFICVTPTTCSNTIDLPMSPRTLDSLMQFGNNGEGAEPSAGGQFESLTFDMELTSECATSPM
Sequence of Paired box protein Pax-6 (Homo sapiens) (P26367 whole entry, looked up): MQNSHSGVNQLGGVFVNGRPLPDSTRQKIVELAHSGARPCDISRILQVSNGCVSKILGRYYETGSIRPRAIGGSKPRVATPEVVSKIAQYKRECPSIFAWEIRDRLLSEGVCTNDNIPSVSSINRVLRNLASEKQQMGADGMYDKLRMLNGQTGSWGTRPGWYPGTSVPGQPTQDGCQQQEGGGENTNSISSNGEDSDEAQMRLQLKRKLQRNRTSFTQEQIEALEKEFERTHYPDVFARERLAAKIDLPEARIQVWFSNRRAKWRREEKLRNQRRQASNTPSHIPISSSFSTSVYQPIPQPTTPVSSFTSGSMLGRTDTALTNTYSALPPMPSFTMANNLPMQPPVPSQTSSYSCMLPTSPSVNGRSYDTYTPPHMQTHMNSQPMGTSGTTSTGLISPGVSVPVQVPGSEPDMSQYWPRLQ
Sequence of Cellular tumor antigen p53 (Homo sapiens) (P04637 whole entry, looked up): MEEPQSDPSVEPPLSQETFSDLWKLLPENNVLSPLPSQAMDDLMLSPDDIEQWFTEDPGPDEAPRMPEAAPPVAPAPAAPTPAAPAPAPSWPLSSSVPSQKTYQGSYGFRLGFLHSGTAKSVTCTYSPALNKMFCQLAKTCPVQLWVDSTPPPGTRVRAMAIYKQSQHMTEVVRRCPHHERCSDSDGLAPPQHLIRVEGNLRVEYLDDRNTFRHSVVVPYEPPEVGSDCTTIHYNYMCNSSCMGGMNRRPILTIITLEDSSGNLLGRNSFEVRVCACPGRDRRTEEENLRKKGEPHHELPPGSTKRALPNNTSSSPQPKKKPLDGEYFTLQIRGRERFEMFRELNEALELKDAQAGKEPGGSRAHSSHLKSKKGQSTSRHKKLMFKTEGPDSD

F[B-](F)(F)F
not listed: [17] | [18] | [19] | [20]
inactive: all other assays above

C=C1CC[C@H]2C[C@@H]1C2(C)C
active: [1] 26 µM | [14] 21.9 µM | [16] 10.4 µM
not listed: [20]
inactive: all other assays above

c1cc(N(CC2CO2)CC2CO2)ccc1Cc1ccc(N(CC2CO2)CC2CO2)cc1 (stereo unspecified)
active: [2] 27.3 µM | [17] 54.4 µM | [4] 6.64 µM | [5] 18.6 µM | [18] 9.31 µM | [7] 26.1 µM | [8] 26.1 µM | [10] 6.26 µM | [12] 5.98 µM | [15] 8.18 µM | [20] 20.8 µM
inactive: [1] | [3] | [6] | [9] | [11] | [13] | [14] | [16] | [19]

C[Si](C)(C)O[Si](C)(C)O[Si](C)(C)C
not listed: [3] | [17]
inactive: all other assays above

Nc1ccc(S(=O)(=O)Nc2cnc3ccccc3n2)cc1
not listed: [4] | [14]
inactive: all other assays above

COc1c2occc2cc2ccc(=O)oc12
active: [16] 14.5 µM
not listed: [4] | [5] | [12] | [14]
inactive: all other assays above

CC(C)(Oc1ccc(Cl)cc1)C(=O)O
not listed: [4]
inactive: all other assays above

COC(OC)C(C)c1ccccc1 (stereo unspecified)
inactive: all assays above

CC(O)(P(=O)(O)O)P(=O)(O)O
not listed: [3] | [4] | [16] | [18] | [20]
inactive: all other assays above

Brc1ccc(Oc2ccc(Br)cc2)cc1
active: [17] 56.5 µM | [16] 7.35 µM
not listed: [14] | [19]
inactive: all other assays above

CC(C)n1c(/C=C/[C@@H](O)C[C@@H](O)CC(=O)O)c(-c2ccc(F)cc2)c2ccccc21
active: [20] 26 µM
not listed: [3] | [12] | [14] | [17] | [19]
inactive: all other assays above

O=C(Oc1ccccc1)c1ccccc1
not listed: [18] | [20]
inactive: all other assays above

CN1CCCC1
not listed: [14]
inactive: all other assays above

CN(C)CCCN1c2ccccc2CCc2ccc(Cl)cc21
active: [18] 11.1 µM | [8] 7.29 µM | [14] 17.7 µM | [20] 4.07 µM | [19] 25.7 µM
not listed: [4]
inactive: all other assays above

CO[Si](CCCNCCN)(OC)OC
not listed: [16] | [18] | [20]
inactive: all other assays above

CC=CC(=O)O
active: [4] 56 µM
not listed: [20]
inactive: all other assays above
